According to PubChem BioAssay AID1332 (Southern Research Institute, 2008):
Converted amounts (≈) assume the structure as drawn. Out of some 1,100 compounds screened, about 170 (15%) were called active. The rule behind the calls is not given here. These entries were drawn from the full list. Non-standard residues stand in square brackets, D forms with d. Residues, ends and D or L forms follow the SMILES beside them. *: point of attachment. Sta = CC(C)C[C@H](N)[C@@H](O)CC(=O)O; Isovaleryl = CC(C)CC(=O)*

assay: Confirmatory growth inhibition assay, mycobacterium tuberculosis h37rv, with cytotoxicity (AID 1332);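 for CC50: Vero cells exposed to compounds for 72 hours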;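 for IC50: bacteria incubated 7 days before adding Alamar blue readout reagent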; conditions: M. tuberculosis H37Rv growth inhibition; CC50: measured here: Vero cell cytotoxicity; IC50: measured here: IC50 H37Rv replicates

| Compound | CC50 [µg/mL] | IC50 [µg/mL] | outcome |
| --- | --- | --- | --- |
| CC(C)(C)NC[C@@H](O)COc1cccc2c1CCCC2=O | – | > 20 | inactive |
| O=C(CCCN1CCC(O)(c2ccc(Cl)cc2)CC1)c1ccc(F)cc1 | – | > 20 | inactive |
| Cc1c(N(C)CS(=O)(=O)O)c(=O)n(-c2ccccc2)n1C | – | > 20 | inactive |
| COC(=O)[C@@H]1[C@H]2C[C@H]3c4[nH]c5ccccc5c4CCN3C[C@@H]2CC[C@@H]1O | – | > 20 | inactive |
| CC(=O)NS(=O)(=O)c1ccc(N)cc1 | – | > 20 | inactive |
| CC(=O)N(CC(O)CN(C(C)=O)c1c(I)c(C(=O)NCC(O)CO)c(I)c(C(=O)NCC(O)CO)c1I)c1c(I)c(C(=O)NCC(O)CO)c(I)c(C(=O)NCC(O)CO)c1I (stereo not drawn) | – | > 20 | inactive |
| C[N+](C)(CCOc1ccccc1)Cc1ccccc1 | – | > 20 | inactive |
| C[C@@H]1C[C@H]2[C@@H]3C[C@H](F)C4=CC(=O)C=C[C@]4(C)[C@@]3(Cl)[C@@H](O)C[C@]2(C)[C@H]1C(=O)COC(=O)C(C)(C)C | > 6 | > 20 | inactive |
| CC(CN(C)C)CN1c2ccccc2Sc2ccccc21 (stereo not drawn) | > 6 | > 20 | inactive |
| C[N+]1(C)CCC(=C(c2ccccc2)c2ccccc2)CC1 | – | > 20 | inactive |
| Cc1[nH]ccc2c1[nH]c1cc(=O)ccc12 | > 6 | > 20 | inactive |
| CCCC(=O)Nc1ccc(OCC(O)CNC(C)C)c(C(C)=O)c1 (stereo not drawn) | – | > 20 | inactive |
| CNC(C)CCC=C(C)C (stereo not drawn) | – | > 20 | inactive |
| CNCC(O)c1ccc(O)c(OC)c1 (stereo not drawn) | – | > 20 | inactive |
| CCc1nc(N)nc(N)c1-c1ccc(Cl)cc1 | 1.26 (≈ 5.06 µM) | 7.67 (≈ 30.8 µM) | active |
| COc1c2c(nc3ccccc13)OC(C(C)(O)CO)C2 (stereo not drawn) | – | > 20 | inactive |
| C[C@@H]1CC[C@H]2[C@@H](C)C(=O)O[C@@H]3OC4(C)CC[C@@H]1[C@]32OO4 | – | > 20 | inactive |
| Clc1ccc(Cn2c(CN3CCCC3)nc3ccccc32)cc1 | – | 3.58 (≈ 11 µM) | active |
| CN(C)CCC=C1c2ccccc2CCc2ccccc21 | > 6 | 16.2 (≈ 58.3 µM) | active |
| CC(=O)N[C@@H](CC(=O)O)C(=O)O | – | > 20 | inactive |
| CCN[C@H]1C[C@H](C)S(=O)(=O)c2sc(S(N)(=O)=O)cc21 | – | > 20 | inactive |
| CN(C)CC/C=C1\c2ccccc2COc2ccccc21 | – | > 20 | inactive |

| Compound | CC50 [µg/mL] | IC50 [µg/mL] | outcome |
| --- | --- | --- | --- |
| COC1=CC(=O)C[C@@H](C)[C@]12Oc1c(Cl)c(OC)cc(OC)c1C2=O | > 6 | > 20 | inactive |
| CN(C)CC/C=C1\c2ccccc2CSc2ccccc21 | > 6 | > 20 | inactive |
| C[C@@H]1CCC[C@H](C)N1 | – | > 20 | inactive |
| CC(C)NNC(=O)c1ccncc1 | – | > 20 | inactive |
| Nc1nc2c(c(=O)[nH]1)N(C=O)C(CNc1ccc(C(=O)N[C@@H](CCC(=O)O)C(=O)O)cc1)CN2 (stereo partly drawn) | – | > 20 | inactive |
| CCCCOc1ccc(CC(=O)NO)cc1 | > 6 | > 20 | inactive |
| CO[C@@]1(NC(=O)[C@H](C(=O)O)c2ccc(O)cc2)C(=O)N2C(C(=O)O)=C(CSc3nnnn3C)CO[C@@H]21 | – | > 20 | inactive |
| CC(=O)Nc1ccc(O)cc1 | – | > 20 | inactive |
| CCCCc1cc2ccccc2c(OCCN(C)C)n1 | – | 13.5 (≈ 49.5 µM) | active |
| Nc1ccc(S(=O)(=O)Nc2ccc(Cl)nn2)cc1 | – | 4.37 (≈ 15.3 µM) | active |
| CCCCc1ccc(C(=O)O)nc1 | > 6 | 3.88 (≈ 21.7 µM) | active |
| Cc1cc(C(=O)NNCc2ccccc2)no1 | – | > 20 | inactive |
| CC(=O)Oc1ccc(C(c2ccc(OC(C)=O)cc2)c2ccccn2)cc1 | – | > 20 | inactive |
| Cc1c(C)c2c(c(C)c1O)CCC(C)(C(=O)O)O2 (stereo not drawn) | – | > 20 | inactive |
| CN(C)C(=O)C(CCN1CCC(O)(c2ccc(Cl)cc2)CC1)(c1ccccc1)c1ccccc1 | – | 10.9 (≈ 22.9 µM) | active |
| Cc1cc(CC(=O)O)n(C)c1C(=O)c1ccc(Cl)cc1 | – | > 20 | inactive |
| CO[C@H]1C[C@H](O[C@H]2[C@H](C)[C@@H](O[C@@H]3O[C@H](C)C[C@H](N(C)C)[C@H]3OC(C)=O)[C@@H](C)C[C@@]3(CO3)C(=O)[C@H](C)[C@@H](OC(C)=O)[C@@H](C)[C@@H](C)OC(=O)[C@@H]2C)O[C@@H](C)[C@@H]1OC(C)=O | – | > 20 | inactive |
| O=C1C(=O)c2ccccc2C(O)=C1C1CCC(c2ccc(Cl)cc2)CC1 (stereo not drawn) | > 6 | 10.1 (≈ 27.6 µM) | active |
| NC(=O)c1ccc[n+]([C@@H]2O[C@H](COP(=O)([O-])OP(=O)(O)OC[C@H]3O[C@@H](n4cnc5c(N)ncnc54)[C@H](O)[C@@H]3O)[C@@H](O)[C@H]2O)c1 | – | > 20 | inactive |
| CN[C@@H]1[C@H](O)[C@H](NC)[C@H]2O[C@@]3(O)C(=O)C[C@@H](C)O[C@H]3O[C@@H]2[C@H]1O | – | 7.14 (≈ 21.5 µM) | active |
| Cc1noc(NS(=O)(=O)c2ccc(N)cc2)c1C | – | 8.76 (≈ 32.8 µM) | active |
| CC(C)n1c(/C=C/[C@H](O)C[C@H](O)CC(=O)O)c(-c2ccc(F)cc2)c2ccccc21 | 0.354 (≈ 0.86 µM) | > 20 | inactive |

| Compound | CC50 [µg/mL] | IC50 [µg/mL] | outcome |
| --- | --- | --- | --- |
| Cc1cc2c(cc1S(N)(=O)=O)S(=O)(=O)CCC2 | – | > 20 | inactive |
| CN(C)CCC(c1ccc(Cl)cc1)c1ccccn1 (stereo not drawn) | – | > 20 | inactive |
| Nc1ccc(S(=O)(=O)Nc2ncccn2)cc1 | – | 13.4 (≈ 53.4 µM) | active |
| COc1ccc2cc3[n+](cc2c1OC)CCc1cc2c(cc1-3)OCO2 | – | > 20 | inactive |
| Cc1ccnc(NS(=O)(=O)c2ccc(N)cc2)n1 | – | > 20 | inactive |
| Cc1cc(C)nc(NS(=O)(=O)c2ccc(N)cc2)n1 | – | > 20 | inactive |
| C[C@H]1CCC2(NC1)O[C@H]1C[C@H]3[C@@H]4CC[C@H]5C[C@@H](O[C@@H]6O[C@H](CO)[C@H](O[C@@H]7O[C@H](CO)[C@@H](O)[C@H](O[C@@H]8OC[C@@H](O)[C@H](O)[C@H]8O)[C@H]7O[C@@H]7O[C@H](CO)[C@@H](O)[C@H](O)[C@H]7O)[C@H](O)[C@H]6O)CC[C@]5(C)[C@H]4CC[C@]3(C)[C@H]1[C@@H]2C (stereo partly drawn) | 3.98 (≈ 3.85 µM) | > 20 | inactive |
| COc1ccc2cc1Oc1ccc(cc1)C[C@H]1c3cc(c(OC)cc3CCN1C)Oc1c(OC)c(OC)cc3c1[C@H](C2)N(C)CC3 | > 6 | > 20 | inactive |
| COC(=O)C1=CO[C@@H](C)[C@H]2CN3CCc4c([nH]c5ccccc45)[C@@H]3C[C@H]12 | – | > 20 | inactive |
| OCCOCCN1CCN(C(c2ccccc2)c2ccc(Cl)cc2)CC1 (stereo not drawn) | – | > 20 | inactive |
| CN1CC[C@@]2(C)c3cc(O)ccc3N(C)[C@H]12 | – | > 20 | inactive |
| Nc1ccc(S(=O)(=O)NC(=O)c2ccccc2)cc1 | – | > 20 | inactive |
| Nc1ccc(S(=O)(=O)Nc2ccccn2)cc1 | – | > 20 | inactive |
| COc1ccc(CC(C)(N)C(=O)O)cc1OC (stereo not drawn) | > 6 | > 20 | inactive |
| C/C(=C(/CCO)SSCC1CCCO1)N(C=O)Cc1cnc(C)nc1N (stereo not drawn) | – | > 20 | inactive |
| O=C(CCNNC(=O)c1ccncc1)NCc1ccccc1 | – | 0.393 (≈ 1.32 µM) | active |
| CN1CCCN(C(c2ccccc2)c2ccc(Cl)cc2)CC1 (stereo not drawn) | > 6 | 19.3 (≈ 61.3 µM) | active |
| CN1CCN(C(c2ccccc2)c2ccccc2)CC1 | – | > 20 | inactive |
| OCCN1CCN(CC/C=C2/c3ccccc3Sc3ccc(Cl)cc32)CC1 | > 6 | 9.26 (≈ 23.1 µM) | active |
| C=Cc1c(C)c2cc3nc(cc4[nH]c(cc5nc(cc1[nH]2)C(C)=C5CCC(=O)O)c(CCC(=O)O)c4C)[C@@]1(C)C3=CC=C(C(=O)OC)C1C(=O)OC (stereo partly drawn) | – | > 20 | active |
| CCOc1ccc(Cc2nccc3cc(OCC)c(OCC)cc23)cc1OCC | > 6 | > 20 | inactive |
| CC(C)(C)NC(=O)[C@@H]1C[C@@H]2CCCC[C@@H]2CN1C[C@@H](O)[C@H](Cc1ccccc1)NC(=O)[C@H](CC(N)=O)NC(=O)c1ccc2ccccc2n1 | – | 17.3 (≈ 25.7 µM) | active |

| Compound | CC50 [µg/mL] | IC50 [µg/mL] | outcome |
| --- | --- | --- | --- |
| C[N+]1(C)C2CC[C@H]1CC(OC(=O)C(CO)c1ccccc1)C2 (stereo partly drawn) | – | > 20 | inactive |
| Cc1c(-c2ccccc2)oc2c(C(=O)OCCN3CCCCC3)cccc2c1=O | – | > 20 | inactive |
| CC(O)(P(=O)(O)O)P(=O)(O)O | – | > 20 | inactive |
| O=C(O)COCCN1CCN(C(c2ccccc2)c2ccc(Cl)cc2)CC1 (stereo not drawn) | – | > 20 | inactive |
| C=C1CC[C@H](O)C/C1=C/C=C1\CCC[C@]2(C)[C@@H]([C@H](C)CCCC(C)C)CC[C@@H]12 | – | > 20 | inactive |
| CC(C)CC(=O)N[C@H](C(=O)N[C@H](C(=O)N[C@@H](CC(C)C)[C@@H](O)CC(=O)N[C@@H](C)C(=O)N[C@@H](CC(C)C)[C@@H](O)CC(=O)O)C(C)C)C(C)C (Isovaleryl-VV[Sta]A[Sta]-OH) | – | > 20 | inactive |
| O=C(CCCN1CCN(c2ccccn2)CC1)c1ccc(F)cc1 | – | > 20 | inactive |
| CCc1cc(C(N)=S)ccn1 | – | 1.95 (≈ 11.7 µM) | active |
| CCC(=O)OCC(=O)[C@@]1(OC(=O)CC)[C@@H](C)C[C@H]2[C@@H]3CCC4=CC(=O)C=C[C@]4(C)[C@@]3(Cl)[C@@H](O)C[C@@]21C | – | > 20 | inactive |
| CC(=O)c1ccc2c(c1)N(CCCN1CCC(CCO)CC1)c1ccccc1S2 | – | > 20 | inactive |
| CC1(C)S[C@@H]2[C@H](NC(=O)[C@H](N)c3ccccc3)C(=O)N2[C@H]1C(=O)O | – | > 20 | inactive |
| CN1CC[C@]23c4ccccc4N[C@H]1[C@]21CCN(C)[C@H]3Nc2ccccc21 | – | > 20 | inactive |
| CCCCc1ccc2nc(NC(=O)OC)[nH]c2c1 | 0.043 (≈ 0.174 µM) | > 20 | inactive |
| CN(C)CCOC(c1ccc(Cl)cc1)c1ccccn1 (stereo not drawn) | – | > 20 | inactive |
| CCC1NC(=O)c2cc(S(N)(=O)=O)c(Cl)cc2N1 (stereo not drawn) | – | > 20 | inactive |
| Cc1cc(-c2ccccc2)nnc1NCCN1CCOCC1 | – | > 20 | inactive |
| COc1ccc2c3c([nH]c2c1)[C@H]1C[C@H]2[C@H](C[C@@H](O)[C@H](OC)[C@H]2C(=O)O)CN1CC3 | – | > 20 | inactive |
| O=C(CCCN1CCC(O)(c2ccc(Br)cc2)CC1)c1ccc(F)cc1 | – | > 20 | inactive |
| C[C@H]1[C@H](C)CC[C@]2(C(=O)O)CC[C@]3(C)C(=CC[C@@H]4[C@@]5(C)CC[C@H](O)C(C)(C)[C@@H]5CC[C@]43C)[C@H]12 | – | > 20 | inactive |
